Data on eight molecules can be found in PubChem BioAssay (NCI).

Each structure is given as a SMILES string. This is part of a sample that, as a whole, favours compounds with a hit. Of some 83,000 tested, about 20% had one in any assay.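 How to read the values: 0–100, growth inhibition (40 = 60% inhibited); 0, no net growth; -100 to 0, cell death (-40 = 40% of starting cells died; -100 = all dead).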 Unmarked numbers belong to inactive results. Activity calls are given as the source filed them. The calls were made as follows: active = growth percent below 10; inactive = the rest.

Test systems include NCI-H23 lung; NCI-H226 lung; NCI-H322M lung; HOP-62 NSCLC; NCI-H460 lung; 786-0 renal; DU-145 prostate; MDA-MB-231 breast; SF-268 CNS; SF-539 CNS; M14 melanoma; SNB-19 CNS; U251 CNS; SN12C renal; UO-31 renal; SK-OV-3 ovarian; MDA-MB-435 melanoma; SW-620 colon; HCT-116 colon; KM12 colon.
What all share (assay): NCI-60 one-dose screen, 48 h (100 = growth as untreated, 0 = no growth, -100 = all killed)
Holding throughout (settings): 10 µM unless noted

In the case of `CCC(CO)NC1CCCCC1` (stereo not given), the growth in the assay on NCI-H23 lung was 87.5%; in the assay with NCI-H226 lung it was 114%; in the assay with NCI-H322M lung, 97.2%; in the assay on HOP-62 NSCLC, 88.7%; in the assay with NCI-H460 lung it was 100%; with 786-0 renal it was 76%. For the same molecule, the growth in the assay with DU-145 prostate was 91.1%; in the assay on MDA-MB-231 breast it was 58%; in the assay on SF-268 CNS, 86.9%; with SF-539 CNS it was 17.7%; in the assay on M14 melanoma it was 84.6%; with SNB-19 CNS, 88.3%. For the same molecule, the growth was 55.1% in the assay with U251 CNS; 75.8% in the assay with SN12C renal; 66% in the assay on UO-31 renal; 102% in the assay on SK-OV-3 ovarian; 74.2% in the assay with MDA-MB-435 melanoma; 34.6% in the assay with SW-620 colon. Besides, the figures for the growth in the assay on HCT-116 colon and with KM12 colon were 26.8% and 54.6%, respectively.

As for `CC(/C=N/N=C(N)N)=N/N=C(N)N`, the growth was 95.3% in the assay with NCI-H23 lung; 97.4% in the assay on NCI-H226 lung; 34.9% with NCI-H322M lung; 81.1% in the assay with HOP-62 NSCLC; 66.2% with NCI-H460 lung; 70.4% in the assay with 786-0 renal. Further, the growth in the assay on DU-145 prostate is 93.9%; with MDA-MB-231 breast, 102%; with SF-268 CNS it was 72.9%; in the assay with SF-539 CNS it was 73.9%; in the assay with M14 melanoma it was 92.4%; in the assay on SNB-19 CNS it was 87.3%. Further, the growth with U251 CNS is 89.6%; in the assay with SN12C renal, 94.9%; with UO-31 renal, 69.9%; with SK-OV-3 ovarian it was 97.2%; in the assay with MDA-MB-435 melanoma, 100%; in the assay on SW-620 colon it was 98.5%. The figures for the growth with HCT-116 colon and with KM12 colon were 83.9% and 73.1%, respectively.

`O=C(c1cccs1)C1NO[N+]([O-])=C1c1cccs1` (stereo not given): the growth in the assay on NCI-H23 lung is 4.55% (active); in the assay on NCI-H226 lung, -0.733% (active); with NCI-H322M lung, 110%; with HOP-62 NSCLC it was 89.6%; with NCI-H460 lung, 82.3%; in the assay on 786-0 renal, 0.474% (active). Besides, the growth is 120% in the assay with DU-145 prostate; 86.2% with MDA-MB-231 breast; 109% in the assay with SF-268 CNS; 36.3% with SF-539 CNS; -40.2% (active) in the assay on M14 melanoma; 103% in the assay on SNB-19 CNS. Also, the growth in the assay with U251 CNS is 64%; in the assay on SN12C renal, 73.4%; with UO-31 renal, -83.3% (active); in the assay with SK-OV-3 ovarian it was 118%; with MDA-MB-435 melanoma, 72.9%; in the assay with SW-620 colon it was -91.9% (active). Also, the growth is 25.6% in the assay with HCT-116 colon and 74.8% with KM12 colon.

In the case of `O=C1NC(=O)C(CN2C(=O)C3(c4ccccc42)[C@H](Cl)C(=O)N3c2ccccc2)C(=O)N1` (stereo not given in full), the growth in the assay on NCI-H23 lung is 69.1%; in the assay on NCI-H226 lung it was 76.4%; in the assay on NCI-H322M lung, 90.6%; with HOP-62 NSCLC, 66.3%; in the assay with NCI-H460 lung, 94.8%; with 786-0 renal, 94%. For the same molecule, the growth in the assay with DU-145 prostate was 102%; in the assay on MDA-MB-231 breast it was 51.4%; in the assay on SF-268 CNS, 84.7%; in the assay with SF-539 CNS, 74.1%; in the assay on M14 melanoma, 105%; in the assay with SNB-19 CNS it was 88.6%. The growth in the assay with U251 CNS was 72.6%; in the assay on SN12C renal it was 97.4%; in the assay on UO-31 renal, 69.2%; in the assay with SK-OV-3 ovarian, 83.1%; in the assay on MDA-MB-435 melanoma, 104%; in the assay on SW-620 colon, 72.5%. The growth was 79.9% in the assay on HCT-116 colon and 86.3% in the assay with KM12 colon.

Consider `O=[As]c1ccc(C(=O)c2ccc(Oc3ccccc3)cc2)cc1` (stereo not given), for which the growth in the assay with NCI-H23 lung is -77.5% (active); in the assay with NCI-H226 lung it was -85.5% (active); with NCI-H322M lung it was -79.1% (active); in the assay on HOP-62 NSCLC it was -98.3% (active); with NCI-H460 lung it was -31.9% (active); with 786-0 renal, -99.6% (active). Besides, the growth in the assay with DU-145 prostate is -94% (active); in the assay with MDA-MB-231 breast, -98.4% (active); with SF-268 CNS, -89.2% (active); with SF-539 CNS, -98.4% (active); in the assay with M14 melanoma, -94.1% (active); in the assay on SNB-19 CNS it was -97.4% (active). Further, the growth with U251 CNS was -100% (active); in the assay with SN12C renal, -98.4% (active); with UO-31 renal, -84.6% (active); with SK-OV-3 ovarian it was -100% (active); in the assay with MDA-MB-435 melanoma it was -52% (active); with SW-620 colon, -82.6% (active). Also, the growth in the assay with HCT-116 colon was -99.2% (active); with KM12 colon it was -87.2% (active).

For the molecule `CC1COC(=O)C1` (stereo not given), the growth was 104% with NCI-H23 lung; 96.7% with NCI-H226 lung; 100% in the assay with NCI-H322M lung; 99.6% in the assay on HOP-62 NSCLC; 102% in the assay with NCI-H460 lung; 95.1% in the assay on 786-0 renal. Also, the growth in the assay on DU-145 prostate was 104%; with MDA-MB-231 breast it was 120%; in the assay on SF-268 CNS, 109%; in the assay with SF-539 CNS, 96.4%; in the assay on M14 melanoma, 102%; with SNB-19 CNS it was 105%. Besides, the growth in the assay on U251 CNS was 102%; in the assay on SN12C renal it was 98.4%; in the assay on UO-31 renal, 90.4%; with SK-OV-3 ovarian, 96.1%; with MDA-MB-435 melanoma, 102%; in the assay on SW-620 colon it was 97.8%. Besides, the growth with HCT-116 colon is 102%; in the assay on KM12 colon, 99.8%.

Take `CC1(C)N=C(N)N=C(N)N1c1ccc(CCC(=O)Nc2cccc(S(=O)(=O)F)c2)cc1`: the growth with NCI-H23 lung was 63.8%; in the assay with NCI-H226 lung it was 89%; with NCI-H322M lung it was 79%; in the assay on HOP-62 NSCLC it was 82.8%; in the assay with NCI-H460 lung it was 27.7%; with 786-0 renal it was 58%. The growth is 72.1% in the assay on DU-145 prostate; 104% in the assay with MDA-MB-231 breast; 51.6% in the assay with SF-268 CNS; 39.4% in the assay with SF-539 CNS; 69.8% in the assay with M14 melanoma; 51.9% in the assay on SNB-19 CNS. Moreover, the growth in the assay with U251 CNS was 42.3%; in the assay with SN12C renal, 46.5%; in the assay with UO-31 renal, 85.2%; in the assay on SK-OV-3 ovarian, 101%; in the assay with MDA-MB-435 melanoma, 35.3%; with SW-620 colon, 52.3%. For the same molecule, the growth in the assay with HCT-116 colon is 41.3%; with KM12 colon, 75%.

Consider `S=P(NC1CCCCC1)(N1CC1)N1CC1`, for which the growth in the assay with NCI-H23 lung was 110%; in the assay with NCI-H226 lung, 113%; in the assay on NCI-H322M lung, 113%; in the assay on HOP-62 NSCLC, 101%; in the assay with NCI-H460 lung it was 82.8%; in the assay with 786-0 renal it was 101%. The growth in the assay with DU-145 prostate was 108%; in the assay with MDA-MB-231 breast, 104%; in the assay with SF-268 CNS, 98.6%; in the assay with SF-539 CNS, 107%; with M14 melanoma it was 105%; in the assay on SNB-19 CNS, 113%. Besides, the growth in the assay on U251 CNS was 101%; in the assay with SN12C renal it was 98.1%; in the assay with UO-31 renal, 94.1%; in the assay with SK-OV-3 ovarian, 131%; in the assay with MDA-MB-435 melanoma, 110%; in the assay with SW-620 colon, 96.5%. The results for the growth in the assay with HCT-116 colon and with KM12 colon were 93.3% and 110%, respectively.
